The campaign covered roughly 190,000 compounds. About 45 (0.02%) were called active. Rule as the data show it: active = inhibition above about 40%. These entries were drawn from the full list.
Biological target: Bcl-2-like protein 2 (Homo sapiens) (UniProt Q92843)
Test: Bcl-W/Bim complex disruptors – biochemical, multiplexed, bead-based flow cytometry, primary screen (AID 952);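 also: 0% = bound tracer without compound and 100% = peptide blocker; higher means less fluorescent Bim peptide bound to Bcl-W beads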
Settings: Bim peptide-Bcl-W binding, at 10 µM, stronger effect = higher value

Bcl-2-like protein 2 (Homo sapiens), sequence (Q92843 whole entry, looked up): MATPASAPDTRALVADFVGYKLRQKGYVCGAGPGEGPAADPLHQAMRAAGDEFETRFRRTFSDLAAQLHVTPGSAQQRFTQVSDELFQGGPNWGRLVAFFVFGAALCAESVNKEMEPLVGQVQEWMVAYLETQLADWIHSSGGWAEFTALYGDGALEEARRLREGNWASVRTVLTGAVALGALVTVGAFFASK

inhibition, inactive:
CCc1ccc(-n2c(SCc3cc(=O)n4cc(Br)ccc4n3)nc3[nH]ncc3c2=O)cc1 -4%, COCCNC(=O)C(c1ccc(O)cc1)N(C(=O)CCC(=O)Nc1nccs1)c1ccc(C)cc1 (stereo unspecified) -3%, O=C(CN1CCN(S(=O)(=O)c2ccc(Br)cc2)CC1)Nc1ccccc1C(=O)c1ccccc1 -9%, O=C(NCC1COc2ccccc2O1)C1(c2ccccc2)CCCC1 (stereo unspecified) -1%, OCCCC1CCCCN1Cc1nc(Cc2ccccc2Cl)no1 (stereo unspecified) 4%, CCOC(=O)/C(=N\Nc1cc(Cl)ccc1Cl)N1CCN(C)CC1 -5%, COC(=O)c1c(NC(=O)CN(c2ccc(C)c(C)c2)S(C)(=O)=O)sc2c1CCCC2 -6%, Cc1ccc(S(=O)(=O)N2CCCC2C(=O)OCc2nc3sc(C)c(C)c3c(=O)[nH]2)cc1 (stereo unspecified) -3%, CN(C)c1nc(N)nc(Cn2nnc(-c3ccc(C(F)(F)F)cc3)n2)n1 -5%, CC(=O)N/N=C/c1cc2c(cc1[N+](=O)[O-])OCO2 -2%, O=C(CN1CCN(C(=S)NC2CCCC2)CC1)Nc1ccc(Oc2ccccc2)cc1 -12%, Cc1ccc2nsnc2c1NC(=O)c1ccccc1[N+](=O)[O-] 0%, CC(C)N1CCC(N2CCN(Cc3cccnc3)CC2CCO)CC1 (stereo unspecified) -4%, CCN(CCCNC(=O)CCn1c(=O)[nH]c2ccsc2c1=O)c1ccccc1 1%, O=C(COC(=O)c1ccccc1C(=O)N1CCN(c2ccccc2)CC1)NCc1ccccc1 -3%, O=C(CCCO)N/N=C/c1cc(Br)ccc1O -3%, CC(C)(C)CN1CCNC(=O)C1CC(=O)NC1Cc2ccccc2C1 (stereo unspecified) 1%, COc1ccc(C(=O)N2CCC(C(=O)Nc3ccc(C)cc3)CC2)cc1 -1%, N#Cc1ccc(-c2nc3cc(C#N)c(C#N)cc3nc2-c2ccccc2)cc1C#N 0%, COc1ccc(NC(=S)SC)cc1OC -2%, O=C(N/N=C/c1ccc([N+](=O)[O-])o1)c1cccc(S(=O)(=O)N2CCOCC2)c1 0%, C=CCOC(=O)C1=C[C@@H](c2ccccc2)C[C@@H](OCc2ccc(CO)cc2)O1 0%, CCC(C)(C)NC(=O)CN(C(=O)CCC(=O)Nc1cc(C)ccn1)c1ccc2c(c1)OCCO2 1%, Cn1c(=NC(=O)c2ccc3c(c2)OCCO3)sc2cc(S(C)(=O)=O)ccc21 -1%, Cn1nc(-c2ccccc2)c(CO)c1Sc1ccccc1 -2%, Cc1cc(C)c(S(=O)(=O)N2CCOCC2)cc1C 0%

— PubChem BioAssay AID952 (NMMLSC, 2007)
